FLuc counter: counter-screen for miR-21 project: firefly luciferase inhibitors or activators. 360,000 compounds, 6.9% hits. purified FLuc, Km substrates, luminescence inhibition. P08659. Potency, µM (top dose mostly 57.5 µM), without a hit: top-dose activity change, negative = inhibition, hits mostly inhibitors;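 further: plate controls were vehicle for no effect and reference inhibitor for full effect; nearly all actives have a fitted effect of over 55% in size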
Target sequence (P08659 whole entry, looked up): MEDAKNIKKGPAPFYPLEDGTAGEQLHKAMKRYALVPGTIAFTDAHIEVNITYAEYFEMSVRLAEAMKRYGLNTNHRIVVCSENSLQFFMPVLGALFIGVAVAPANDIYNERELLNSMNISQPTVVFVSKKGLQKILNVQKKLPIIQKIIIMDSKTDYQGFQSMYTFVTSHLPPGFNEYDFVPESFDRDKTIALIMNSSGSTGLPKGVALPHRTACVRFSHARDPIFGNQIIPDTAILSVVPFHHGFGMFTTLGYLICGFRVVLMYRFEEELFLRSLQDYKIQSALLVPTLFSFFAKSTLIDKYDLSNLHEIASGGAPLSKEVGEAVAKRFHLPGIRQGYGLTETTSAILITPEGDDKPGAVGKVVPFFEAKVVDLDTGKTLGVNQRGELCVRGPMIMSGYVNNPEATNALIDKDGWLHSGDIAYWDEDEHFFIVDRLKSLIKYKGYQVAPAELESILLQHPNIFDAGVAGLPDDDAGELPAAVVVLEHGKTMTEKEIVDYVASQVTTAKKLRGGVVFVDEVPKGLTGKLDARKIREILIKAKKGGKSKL
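Biochemical qHTS of compounds, final roughly 60 µM downward over six points, against 10 nM purified firefly luciferase using Km concentrations of substrates (10 uM D-luciferin, 10 uM ATP) in Tris acetate pH 7.5 buffer; luminescence output.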
NPC1 prom act: NPC1 promoter activation | Huh7 NPC1 promoter luciferase reporter, 24 h | Potency, µM (doses to about 9.22 µM), for the others: at the highest dose activation, usual class: activators | 320,000 compounds, 2.4% hits; further: % of control where 0% means no effect; nearly all actives have a fitted effect of over 60% in size
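Luciferase expression driven by the NPC1 promoter was measured in stably transfected Huh7 cells after a 24 h compound incubation, using a luciferase reagent and a luminescence read.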
ELG1 genotoxic: inducers of genotoxicity in HEK293T ELG1-luciferase cells; 330,000 compounds, 1.3% hits; HEK293T ELG1-luciferase reporter, luminescence, 16 h; Potency, µM (series often up to 46 µM), for inactives: at the highest dose activity change, positive = activation, usual class: activators; AID 504466; further: % of control where 0% means no effect; nearly all actives have a fitted effect of over 60% in size
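Screening used a luciferase reporter fused to human ELG1 in HEK293T cells. Luminescence was read on a CCD plate imager after 16 hr exposure and 30 min ONE-Glo incubation.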
Rab9 promoter act: Rab9 promoter activation | Huh7 Rab9 promoter-luciferase reporter, luminescence, 24 h | Potency, µM (doses to about 9.22 µM), inactives show at the highest dose activation, negative = inhibition, most hits filed as activators | 320,000 compounds, 2.8% hits | AID 485297; further: % of control where 0% means no effect; nearly all actives have a fitted effect of over 60% in size
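Stable Rab9-luc Huh7, 1500 cells/well, 2 h settle; cmpd in DMSO, 24 h, 37 °C/5% CO2; luciferase reagent 10 min RT; luminescence.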
SMN2 splice up: SMN2 splice variant enhancement; HEK293 SMN2-luciferase splicing reporter, luminescence, 30-36 h; Potency, µM (titrated, usually from 46.1 µM), for the others: at the highest dose activity change, positive = activation, hits mostly activators; 210,000 compounds, 2.8% hits; AID 1458; further: % of control where 0% means no effect; nearly all actives have a fitted effect of over 55% in size
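HEK293 cells carry an SMN2 minigene-luciferase reporter in which exon 7 inclusion puts luciferase in frame. Cells were seeded at 2000 cells/well, attached for 10-12 hours, then exposed to compounds for 30-36 hours at 37C before ONE-Glo luminescence.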
KinaseGlo FLuc: counter-screen: inhibitors of Kinase-Glo firefly luciferase; Q27757; Kinase-Glo luciferase, ATP luminescence, 8 min; Potency, µM (doses to about 38.3 µM), for the others: at the top dose activity change, negative = inhibition, actives largely listed as inhibitors; 200,000 compounds, 0.28% hits; AID 1379; further: on the % scale 0 is the no-effect control and ±100 the full control effect; nearly all actives have a fitted effect of over 60% in size
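Compound is pinned into ATP-containing buffer (10 uM ATP, imidazole pH 7.2, 7 mM MgCl2). Kinase-Glo luciferase reagent is then added. Light output is recorded following an 8-min room-temperature incubation.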
Numbers without * were called inactive; ? = inconclusive; . = no result shown; [ ] = dose if it differs, or a comment. A selection: hits, their analogues and other compounds. The true share with any hit is near 7.5%. The call rests on the fitted dose curve; in most records, active means well fitted curve in the direction sought with a large enough effect; inconclusive means small, poorly fitted or top-dose-only effect, or another doubt; inactive means no such curve, though single readings can be large; an effect the other way counts as inactive or inconclusive. Potency means the concentration at half of the fitted maximal effect.

SMILES | FLuc counter | NPC1 prom act | ELG1 genotoxic | Rab9 promoter act | SMN2 splice up | KinaseGlo FLuc
COc1ccc(C2=C(N3CCN(c4cccc(C)c4C)CC3)c3ccccc3C2=O)cc1 | -1% | . | . | . | -11% | .
O=C(O)c1ccccc1C(=O)c1cccs1 | 3% | 1% | -1% | -4% | -1% | -4%
Oc1c(Br)cc(/C=N/Nc2ccc(Cl)nn2)cc1Br | -5% | 0% | -1% | -6% | . | .
CCCc1oc2c(c(=O)c1CC)C(=O)CC(C)(C)C2 | 9% | 2% | -1% | -3% | -8% | 4%
c1ccc(-c2ccc(-c3ccccn3)nn2)nc1 | 1.3µM* | 0.32µM* | 10% | 0.32µM* | 7.1µM* | 10µM*
CCCCNC(=S)NNC(=O)c1cc(-c2ccncc2)nc2ccccc12 | 9.5µM* | -1% | 0% | 6% | . | .
CCCC(=O)Nc1ccc(-c2nc3cc(C)ccc3o2)cc1 | 0.54µM* | 0.5µM* | ? | 0.5µM* | 1.3µM* | 0%
COC(=O)c1ccc(COc2ccc(C)cc2[N+](=O)[O-])o1 | 19µM* | ? | -7% | ? | . | .
CC(C)c1ccc(NC(=O)c2sccc2-n2cccc2)cc1 | ? | 4µM* | 5% | 2.8µM* | . | .
Oc1ccc(Cn2c(-c3ccc(O)cc3)nc3ccccc32)cc1 | . | . | . | . | -6%[9.22 µM] | -7%[7.66 µM]
COc1cccc2sc(Nc3nnc(-c4cccs4)o3)nc12 | 4.8µM* | 4µM* | ? | 1µM* | 14µM* | -6%
O=C1/C(=C/C=C/c2ccccc2)Oc2c1ccc(O)c2CN1CCN(CCO)CC1 | 12µM* | -4% | 0% | -7% | . | .
c1ccc(CSc2ccc(-c3cccs3)nn2)cc1 | 1.9µM* | 3.2µM* | ? | 2.8µM* | 16µM* | 0%
Cc1ccc(C)c(OCc2cc(C(=O)N3CCN(C(=O)c4ccco4)CC3)no2)c1 | 19µM* | 3.2µM* | ? | 4.5µM* | . | .
CC(=O)c1c(C)[nH]c(C(=O)Nc2cccc(C)n2)c1C | 8.5µM* | 0.35µM* | 1.6µM* | 0.45µM* | . | .
Cc1cc(C(=O)CSc2nnc(-c3ccco3)o2)c(C)n1Cc1ccco1 | ? | 0% | ? | 7% | -21% | 0%
Cc1cc(C)c(NC(=O)c2cc3c(=O)n4ccccc4nc3n2C)c(C)c1 | -3% | . | . | . | . | .
O=C1C(C=Nc2ccccc2O)=C(O)c2ccccc21 | ? | ? | 17% | ? | 35µM* | 10µM*
c1ccc(-c2cc(-c3ccccc3)c3c(n2)-c2ccccc2OC3)cc1 | ? | . | . | . | -4% | .
CCN1C(=O)CC(N2CCN(c3ccc(C(=O)c4ccccc4)cc3)CC2)C1=O (stereo unspecified) | 19µM* | . | . | . | -14% | -3%
CC(C)c1ccc(/C=N\NC(=O)c2ccc(Cn3cccn3)o2)cc1 | 1.3µM* | ? | 10% | 11% | 25% | -5%
O=C(Cc1ccc(Cl)cc1)Nc1ncc([N+](=O)[O-])s1 | 15µM* | 4% | -2% | 1.4µM* | -57% | 0%
CCN(CC)S(=O)(=O)c1ccc2oc(C(=O)NCc3ccccc3OC)c(C)c2c1 | -2% | . | . | . | -39% | .
O=C(OCc1csc(-c2ccccc2)n1)c1ccccc1O | 6µM* | 27% | ? | 4µM* | 20% | -12%
O=C1COc2ccc(C(=O)COC(=O)CNC(=O)C3CCCCC3)cc2N1 | -19% | 2% | -4% | -7% | 5% | -1%
SMILES | FLuc counter | NPC1 prom act | ELG1 genotoxic | Rab9 promoter act | SMN2 splice up | KinaseGlo FLuc
COc1cccc(C(=O)Nc2ccc(NC(=O)C(C)(C)C)cn2)c1 | 0.85µM* | 0.35µM* | ? | 0.32µM* | 0.89µM* | -11%
CCCCc1ccc(NC(=O)c2cnccn2)cc1 | 2.4µM* | 0.5µM* | ? | 0.79µM* | 3.2µM* | -21%
N#C/C(=C\c1ccc2c(c1)OCCO2)C(=O)Nc1ccc(C(=O)O)cc1 | 0.34µM* | 21% | ? | 15%[1.84 µM] | . | .
Cc1ccc(NC(=O)CN2C(=O)NC(C)(c3ccc4c(c3)OCO4)C2=O)cc1 (stereo unspecified) | . | . | -1% | . | . | .
O=C(CSc1ncnc2c1oc1ccccc12)c1cccs1 | ? | 2.8µM* | ? | 4µM* | 24% | -2%
COC(=O)[C@@H](Cc1c[nH]c2ccccc12)NC(=O)c1ccc2c(c1)OCO2 | 0.48µM* | 1% | ? | 3% | . | .
N#CCCCC#Cc1ccc2c(c1)COc1c3ccccc3nn1-2 | 0.19µM* | 0.71µM* | ? | 0.1µM* | . | .
O=C(Nc1ccc(-n2cnnn2)cc1)c1cn2ccccc2n1 | ? | 1.6µM* | ? | 1.6µM* | . | .
Cc1ccc(CSCCNS(=O)(=O)c2ccccc2)cc1 | -3% | -1% | -1% | 0% | -19% | -2%
COc1cc(SC)ccc1C(=O)Nc1ccc2ncccc2c1 | 0.76µM* | 1.3µM* | ? | 0.45µM* | . | .
CCC(C)c1ccccc1NC(=O)C(C)OC(=O)c1ccco1 (stereo unspecified) | 3% | -3% | 1% | -3% | . | .
CCCCOC(=O)Nc1ccc(C(=O)OCCC)cc1 | 19µM* | 23% | ? | 6% | -11% | 14%
O=C(c1ccc2c(c1)OCO2)C1CCCN(Cc2ccc(OC(F)F)cc2)C1 (stereo unspecified) | 0% | -1% | -1% | -1% | . | .
CCC(=O)N1CCc2cc(CNC(=O)c3ccc(OC)cc3)ccc21 | -13% | . | . | . | . | .
CCOc1ccc(NC(=O)c2nn(C)c3c2COc2ccccc2-3)cc1 | -15% | . | . | . | . | .
O=C(NCCN1CCOCC1)c1ccc(-c2ccccc2)cc1 | -23% | 6% | 16% | 5% | 8% | -2%
c1ccc(-c2cccc(-c3ccccc3)n2)cc1 | 12µM* | 23% | 5% | ? | . | .
Cc1c(N)cccc1-c1nc2ccccc2[nH]1 | 24µM* | 25% | 18% | 30% | 10µM* | -9%
Brc1ccc(-c2csc(-c3ccncc3)n2)cc1 | 4.8µM* | 25% | ? | ? | ? | 3%
COc1ccccc1C(=O)NC(=O)CSc1nc(C)cs1 | 13µM* | -3% | -2% | 9% | . | .
CN(CC(=O)Nc1cccc(F)c1)C(=O)c1cn2ccccc2n1 | 3% | 0% | 2% | -2% | . | .
